CYP2C19 act: activators of human cytochrome P450 2C19 | P33261 | recombinant CYP2C19, luciferin-H EGE luminescence; stronger effect = higher value; 0 = fully inhibited enzyme, 1 = untreated enzyme | activation factor at 5 µM | 96,000 tested, under 10 active | AID 1025;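 active = activation factor of at least 2 at 5 µM in the primary screen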
sEH act: activators of human soluble epoxide hydrolase | P34913 | purified human sEH enzymatic activity, activator screen | activation, % at 2 µM | actives 0.04% (n = 91,000) | AID 717; in the data active = activation above about 37%
Target sequence (P34913 whole entry, looked up): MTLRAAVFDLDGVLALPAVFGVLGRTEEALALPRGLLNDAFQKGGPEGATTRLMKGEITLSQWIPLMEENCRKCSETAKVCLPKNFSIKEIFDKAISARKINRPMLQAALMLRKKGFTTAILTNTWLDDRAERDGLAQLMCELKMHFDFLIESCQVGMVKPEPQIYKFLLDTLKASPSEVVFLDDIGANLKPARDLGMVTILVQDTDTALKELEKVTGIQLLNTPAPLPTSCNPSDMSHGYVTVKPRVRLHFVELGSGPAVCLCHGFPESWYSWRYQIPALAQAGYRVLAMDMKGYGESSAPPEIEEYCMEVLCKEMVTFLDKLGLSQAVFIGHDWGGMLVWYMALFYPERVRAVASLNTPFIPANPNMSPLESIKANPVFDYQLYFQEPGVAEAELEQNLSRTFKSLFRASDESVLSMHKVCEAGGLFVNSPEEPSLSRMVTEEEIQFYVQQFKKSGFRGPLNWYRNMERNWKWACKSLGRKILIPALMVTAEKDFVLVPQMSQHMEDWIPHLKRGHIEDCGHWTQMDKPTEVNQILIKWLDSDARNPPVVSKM
CYP2C9 activ: activators of human CYP2C9; P11712; recombinant CYP2C9, luciferin-H conversion, luminescence; stronger effect = higher value; factor 1 = untreated enzyme, 0 = blocked; activation factor at 5 µM; actives 1.4% (n = 96,000); AID 1024;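 active = activation factor of 2 or more for CYP2C9 at a 5 µM dose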
sEH inh: inhibitors of human soluble epoxide hydrolase. recombinant human sEH enzymatic activity assay. actives 0.34% (n = 91,000). inhibition, % at 2 µM. P34913; in the data active = inhibition above about 80%
CYP2C19 inhib: human CYP2C19 inhibition | CYP2C19 Supersomes, luciferin-H EGE luminescence, 30 min | P33261 | AID 778 | actives 21% (n = 96,000) | inhibition, % at 5 µM;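 active = CYP2C19 inhibition above a set limit at 5 µM in the primary screen, cut at about 50% in these data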
CYP2C9 inhib: inhibitors of human CYP2C9 | inhibition, % at 5 µM | CYP2C9 Supersomes, luciferin-H conversion, luminescence | AID 777 | P11712 | actives 20% (n = 96,000);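 active = blocking of liver enzyme CYP2C9 beyond about 50% at 5 µM, limit read from the data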
A number is an active result; i = inactive; nt = not tested or not shown. Hits are enriched below; roughly 27% of the tested compounds scored in any of these assays.

SMILES	CYP2C19 act	sEH act	CYP2C9 activ	sEH inh	CYP2C19 inhib	CYP2C9 inhib
CCN(CC)S(=O)(=O)c1ccc(NC2c3ccccc3C(=O)N2CCN2CCOCC2)cc1 (stereo not given)	i	i	i	i	i	i
Cc1ccc(SC(=O)COc2ccccc2C)cc1	i	i	i	i	i	i
CCOC(=O)N1CCC2(CC1)C(C#N)=C(N)OC1=C2C(=O)CC(C)C1 (stereo not given)	i	i	i	i	i	68
Cc1cc(N(C)Cc2ccccc2)nc(-c2ccccc2)n1	i	i	i	i	96	80
CC(=O)Nc1ccc(S(=O)(=O)Nc2c(C)nn(-c3ccccc3)c2C)cc1	i	i	i	i	i	i
Clc1ccc(Cc2nn3c(Cn4nnc5ccccc54)nnc3s2)cc1	i	i	i	i	i	73
CCN(CC)S(=O)(=O)c1ccc(Cl)c(C(=O)N2CCc3ccccc32)c1	i	i	i	i	i	i
c1ccc(-c2nnc(SCCC3OCCCO3)o2)cc1	i	i	i	i	i	i
C=C(C)COc1ccc(-c2[nH]ncc2Oc2ccccc2OC)c(O)c1	i	i	i	i	61	85
O=S1(=O)CCC(N2CCOCC2)C1 (stereo not given)	i	i	i	i	i	i
CCOC(=O)CCSc1nc2c(c(C(F)(F)F)c1C#N)CCC2	i	i	i	i	77.6	67.2
CC(C)(CNC(=O)c1ccc([N+](=O)[O-])c(Cl)c1)CNC(=O)c1ccc([N+](=O)[O-])c(Cl)c1	i	i	nt	i	i	nt
N#Cc1c(-c2ccco2)cc(-c2ccccn2)nc1N	i	i	i	i	i	i
CCOC(=O)c1nnn(-c2nonc2-n2cccc2)c1CN1CCC(C)CC1	i	i	i	i	i	i
COc1ccc(-c2nc(CS(=O)CC(=O)N3CCCC3)c(C)o2)cc1 (stereo not given)	i	nt	i	nt	i	71
CC(=O)c1cc2c(cc1NC(=O)C1CC=CCC1C(=O)O)OCO2 (stereo not given)	i	i	i	i	i	74
Cc1onc(-c2ccccc2)c1C(=O)N1CCN(C)CC1	i	i	i	i	i	i
CCC(SC1=NCCS1)C(=O)Nc1nnc(-c2ccccc2OC)s1 (stereo not given)	i	i	i	i	i	i
CC1C(=O)C(C)C(c2cccs2)NC1c1cccs1 (stereo not given)	i	i	i	i	92	i
CN1CCN(CC(C)(C)NS(=O)(=O)c2ccc(Cl)cc2)CC1	i	i	i	i	95	i
O=C(Nc1ccccn1)C1(c2ccccc2)CCCC1	i	i	i	i	81	59
CCOC(=O)C1=C(N)n2c(s/c(=C\c3cccs3)c2=O)=C(C(=O)OCC)C1c1cccs1 (stereo not given)	i	i	i	i	i	78
Cc1ccc(S(=O)(=O)Nc2ccc3nc(N)sc3c2)cc1	i	i	i	i	99	95
COc1cccc(-c2nc(=S)c3c(n2CCCO)CCCC3)c1	i	i	i	i	i	i
O=C(CCSc1nnc2ccc3ccccc3n12)Nc1ccc(F)cc1	i	i	2.1	i	i	i
SMILES	CYP2C19 act	sEH act	CYP2C9 activ	sEH inh	CYP2C19 inhib	CYP2C9 inhib
CCn1c(SCC(=O)Nc2ccc(C(C)=O)cc2)nc2nc3c(cc2c1=O)CCCC3	i	i	i	i	i	68
CCOc1cccc(NC(=O)C2CC(=O)N(C)C(=Nc3ccccc3)S2)c1 (stereo not given)	i	i	i	i	i	74
Cc1ccc(C)c(C(=O)NCCN(C)C)c1	i	i	i	i	i	i
COC(=O)C1=C(C)N(C)C(C)=C(C(=O)OC)C1c1ccsc1	i	i	i	i	68	91
CCC(C)NC(=O)c1ccccc1NC(=O)C(C)N(c1ccccc1)S(C)(=O)=O (stereo not given)	i	i	i	i	59	i
COc1cc(S(=O)(=O)N(C)C)ccc1F	nt	i	nt	i	nt	nt
COc1cccc(C(C#N)N2CCOCC2)c1 (stereo not given)	i	i	i	i	78	i
COc1ccccc1CNS(=O)(=O)c1ccc(NC(C)=O)cc1	i	i	2.1	i	77	i
O=C(Cc1c(O)c2ccccc2[nH]c1=O)OC1CCCCC1	i	i	i	i	i	i
COc1cc(C(C[N+](=O)[O-])c2c(C)[nH]c3ccccc23)cc(OC)c1OC (stereo not given)	i	i	i	i	98	72
O=C(OCc1cc(=O)n2c(n1)sc1ccccc12)c1ccc2c(=O)n3c(nc2c1)CCC3	i	nt	i	nt	i	76
CCc1ccc2[nH]c(=O)c(C(c3nnnn3Cc3ccco3)N3CCC(C)CC3)cc2c1 (stereo not given)	i	i	i	i	59.6	i
O=C(c1ccc2c(=O)n(C3CCCC3)c(=S)[nH]c2c1)N1CCc2ccccc21	i	i	i	i	i	i
